Hits are enriched below; roughly 2.4% of the tested compounds scored in any of these assays.
Pol eta inh-1: blocks human DNA polymerase eta activity; Q9Y253; recombinant Pol eta, fluorescent DNA replication assay; Potency, µM (titrated, usually from 114 µM), inactives show at the top dose activity change, negative = inhibition, actives largely listed as inhibitors; 390,000 tested, 1.2% active; AID 588591; also: % is scaled to controls: 0 for no effect and ±100 for the full control effect
Target sequence (Q9Y253 whole entry, looked up): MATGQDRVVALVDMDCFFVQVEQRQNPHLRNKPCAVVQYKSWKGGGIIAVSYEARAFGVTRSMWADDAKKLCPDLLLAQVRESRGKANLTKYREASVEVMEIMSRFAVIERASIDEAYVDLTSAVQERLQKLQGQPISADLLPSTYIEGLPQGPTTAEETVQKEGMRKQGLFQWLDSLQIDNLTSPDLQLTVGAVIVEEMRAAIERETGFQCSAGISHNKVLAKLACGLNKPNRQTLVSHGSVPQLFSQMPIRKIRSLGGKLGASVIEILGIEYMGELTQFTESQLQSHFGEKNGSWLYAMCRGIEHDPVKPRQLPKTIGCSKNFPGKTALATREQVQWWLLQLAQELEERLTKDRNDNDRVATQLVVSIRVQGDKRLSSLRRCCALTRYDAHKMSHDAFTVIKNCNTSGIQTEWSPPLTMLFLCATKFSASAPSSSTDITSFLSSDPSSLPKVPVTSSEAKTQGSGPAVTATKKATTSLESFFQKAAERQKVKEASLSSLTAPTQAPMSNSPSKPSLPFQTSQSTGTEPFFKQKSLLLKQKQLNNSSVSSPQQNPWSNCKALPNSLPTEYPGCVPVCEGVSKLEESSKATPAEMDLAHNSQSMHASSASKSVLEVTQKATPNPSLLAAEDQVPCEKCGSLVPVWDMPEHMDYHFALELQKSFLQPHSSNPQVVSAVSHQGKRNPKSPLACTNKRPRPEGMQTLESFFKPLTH
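Fluorescent replication assay: 50 nM final substrate added after a 15 min room-temperature compound preincubation with 10 nM enzyme. Signal taken at 0 min and again at 10 min.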
WRN inhibitor: inhibitors of human WRN helicase. AID 651768. WRN helicase unwinding, fluorescent forked duplex, kinetic. 360,000 tested, 0.46% active. Potency, µM (top dose mostly 114 µM), for inactives: at the highest dose activity change, negative = inhibition, most hits filed as inhibitors; also: % is scaled to controls: 0 for no effect and ±100 for the full control effect; nearly all actives have a fitted effect of over 55% in size
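WRN at 20 nM final was preincubated with compound for 15 min at room temperature; reaction started with 100 nM forked duplex oligonucleotide carrying fluorophore and quencher plus 2 mM ATP (final). Unwinding followed kinetically by red fluorescence (ex 525/em 598 nm).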
Pol kappa inh-1: inhibitors of human DNA polymerase kappa; purified Pol kappa, fluorescent DNA synthesis assay, 10 min; Potency, µM (doses to about 107 µM), without a hit: top-dose activity, negative = inhibition, hits mostly inhibitors; 400,000 tested, 0.53% active; also: % is scaled to controls: 0 for no effect and ±100 for the full control effect
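Kinetic fluorescence readout at 0 and 10 min followed reaction start with substrate at 50 nM final. Beforehand, enzyme (10 nM Pol kappa) stood 15 min with compound at room temperature; buffer-only wells were negative controls.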
Pol beta inh: inhibitors of human DNA polymerase beta | Potency, µM (doses to about 114 µM), for inactives: at the highest dose activity change, negative = inhibition, most hits filed as inhibitors | Pol beta primer extension/strand displacement, fluorescence kinetic | 340,000 tested, 1.3% active; also: % is scaled to controls: 0 for no effect and ±100 for the full control effect
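Pol beta (10 nM) was preincubated with compound for 15 min at room temperature. The reaction was then started with 50 nM substrate and read immediately and after a further 10 min at room temperature.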
Pol iota inh: DNA polymerase iota (human) inhibition; Potency, µM (series often up to 115 µM), for the others: at the highest dose activity, negative = inhibition, usual class: inhibitors; 390,000 tested, 1% active; AID 588590; Pol iota fluorescent replication assay, 10 min; Q9UNA4
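Pol iota at 10 nM preincubated 15 min with compounds at room temperature; reaction started with fluorescent substrate, 50 nM final. Fluorescence read kinetically at 0 and 10 min; buffer-only wells as negative control.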
FEN1 inh-1: inhibitors of human flap endonuclease 1; Potency, µM (highest dose often 114 µM), for inactives: at the top dose activity change, negative = inhibition, most hits filed as inhibitors; 390,000 tested, 0.35% active; AID 588795; P39748; Recombinant FEN1 flap cleavage, fluorescence, 15 min; also: % is scaled to controls: 0 for no effect and ±100 for the full control effect; nearly all actives have a fitted effect of over 65% in size
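Nuclease activity of 10 nM FEN1 was measured after 15 min of room-temperature exposure to titrated compounds, by adding 50 nM flap substrate and reading plates at 0 and 15 min.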
PGK validate: validation of Trypanosoma brucei phosphoglycerate kinase inhibitors; TbPGK coupled GAPDH assay, Kinase-Glo luminescence; shares compounds with Pol kappa inh-1; Potency, µM (doses to about 57.5 µM), without a hit: top-dose activity change, negative = inhibition, hits mostly inhibitors; 500 tested, 79% active; also: % is scaled to controls: 0 for no effect and ±100 for the full control effect; nearly all actives have a fitted effect of over 65% in size
Pol iota confirm: Confirm cherry-picked inhibitors of human polymerase iota. shares compounds with Pol kappa inh-1. Potency, µM, usual class: inhibitors. 1,500 tested, 77% active. Pol iota primer extension, TAMRA/BHQ fluorescence. AID 720496
Pol kappa inh-2: confirmation of human DNA polymerase kappa inhibitors. purified Pol-kappa, fluorescent strand-displacement substrate. 920 tested, 76% active. Potency, µM, most hits filed as inhibitors. shares compounds with Pol eta inh-1. AID 720501
Pol eta inh-2: Pol eta (human) inhibition, cherry-pick confirmation. shares compounds with Pol eta inh-1. Pol eta primer extension, TAMRA/BHQ fluorescence, 10 min. Potency, µM, usual class: inhibitors. 2,600 tested, 64% active. AID 720502
FEN1 inh-2: FEN1 inhibition, cherry-pick retest; shares compounds with FEN1 inh-1; FEN1 flap cleavage, TAMRA/BHQ2 fluorogenic DNA substrate; Potency, µM, usual class: inhibitors; 880 tested, 79% active; also: nearly all actives have a fitted effect of over 60% in size
The depositor's hits bear a star; [ ] = remark or other dose. Calls follow the shape of the dose curve; as a rule, active = well fitted curve in the direction sought with a large enough effect; inconclusive = small, poorly fitted or top-dose-only effect, or another doubt; inactive = no such curve, though single readings can be large; an effect the other way counts as inactive or inconclusive. Potency is read from the fitted curve at half-maximal effect.

How did O=C(c1cccc2ccccc12)C1CCCN(C2CCC2)C1 (centres undefined) do in these assays?
Pol eta inh-1: inconclusive; WRN inhibitor: -7%[57.1 µM]; Pol kappa inh-1: inconclusive; Pol beta inh: -10%; Pol iota inh: inconclusive; FEN1 inh-1: 11%; Pol eta inh-2: inconclusive

What do the screens show for `Cc1cccc(NC(=O)[C@@H](NC(=O)N2C[C@H]3C[C@@H](C2)c2cccc(=O)n2C3)C(C)C)c1`?
Pol eta inh-1: -20%; WRN inhibitor: 4%; Pol kappa inh-1: 2%; Pol beta inh: -4%; Pol iota inh: 9%; FEN1 inh-1: -5%

What do the screens show for `O=C(O)CCn1cc(C=C2C(=O)NC(=S)NC2=O)c(-c2cc3ccccc3oc2=O)n1`?
Pol eta inh-1: 20µM*; WRN inhibitor: inconclusive; Pol kappa inh-1: inconclusive; Pol beta inh: -25%; Pol iota inh: 40µM*; FEN1 inh-1: inconclusive; Pol iota confirm: 67*; Pol eta inh-2: 30*

What do the screens show for `COCCN1C(=O)NC(=O)/C(=C\c2ccc(F)cc2)C1=O`?
Pol eta inh-1: -16%; WRN inhibitor: 8%; Pol kappa inh-1: 4%; Pol beta inh: inconclusive; Pol iota inh: 0%; FEN1 inh-1: 16%

Results for Cn1cccc1/C=C1\C(=O)NC(=O)N(CCC2=CCCCC2)C1=O ?
Pol eta inh-1: -7%; WRN inhibitor: 1%; Pol kappa inh-1: -14%; Pol beta inh: 1%; Pol iota inh: inconclusive; FEN1 inh-1: -14%

How did O=C(Cn1c(NCCCl)nc2ccccc21)c1ccc(Br)cc1 do in these assays?
Pol eta inh-1: 1%; WRN inhibitor: -7%; Pol kappa inh-1: 13%; Pol iota inh: -19%; FEN1 inh-1: -7%

What do the screens show for `CCn1nc(/C=C/c2ccccc2)nc2c(=O)n(C)c(=O)nc1-2`?
Pol eta inh-1: 0.79µM*; WRN inhibitor: -1%[11.6 µM]; Pol kappa inh-1: 1%; Pol beta inh: -11%; Pol iota inh: -92%; FEN1 inh-1: -14%; PGK validate: 0.52µM*; Pol iota confirm: 0.75*; Pol eta inh-2: 0.76*

What do the screens show for `Cc1nc2cc(C(F)(F)F)ccc2n1C1CCN(Cc2nnnn2CCc2ccccc2)CC1`?
Pol eta inh-1: -7%; WRN inhibitor: -6%; Pol kappa inh-1: -12%; Pol beta inh: -1%; Pol iota inh: inconclusive; FEN1 inh-1: -10%

What do the screens show for `O=C(c1cccc2ccccc12)C1CCCN(Cc2ccon2)C1` (centres undefined)?
Pol eta inh-1: -7%; WRN inhibitor: -7%; Pol kappa inh-1: -12%; Pol beta inh: 24%; Pol iota inh: -17%; FEN1 inh-1: 4%

What do the screens show for `COc1ccc(-n2c(O)c(/C=C/C=Nc3ccccc3)c(=O)[nH]c2=O)cc1`?
Pol eta inh-1: 20µM*; WRN inhibitor: inconclusive; Pol kappa inh-1: -11%; Pol beta inh: 21%; Pol iota inh: inconclusive; FEN1 inh-1: -28%; Pol iota confirm: 60*; Pol kappa inh-2: 38*; Pol eta inh-2: 76*

What do the screens show for `O=C(c1ccccc1)c1cn(CC(=O)N2CCOCC2)c2ccccc12`?
Pol eta inh-1: -13%; WRN inhibitor: -4%; Pol kappa inh-1: -6%; Pol beta inh: 18%; Pol iota inh: inconclusive; FEN1 inh-1: -8%

What do the screens show for `Nc1nonc1C(=O)N/N=C/c1ccc([N+](=O)[O-])o1`?
Pol eta inh-1: 20µM*; WRN inhibitor: inconclusive; Pol kappa inh-1: inconclusive; Pol beta inh: inconclusive; Pol iota inh: 32µM*; FEN1 inh-1: -26%; Pol eta inh-2: inconclusive

Results for CC[n+]1c(-c2ccccc2)c2cc(N)ccc2c2ccc(N)cc21 ?
Pol eta inh-1: 4.5µM*; WRN inhibitor: 3µM*; Pol kappa inh-1: 20µM*; Pol iota inh: 40µM*; FEN1 inh-1: 13µM*; Pol iota confirm: 15*; Pol kappa inh-2: 9.5*; Pol eta inh-2: inconclusive; FEN1 inh-2: 17*

What do the screens show for `CCOc1cccc(N2C(=O)/C(=C/c3ccco3)C(=O)NC2=S)c1`?
Pol eta inh-1: 3.2µM*; WRN inhibitor: 35µM*; Pol kappa inh-1: 22µM*; Pol beta inh: 7.9µM*; Pol iota inh: inconclusive; FEN1 inh-1: 22µM*; PGK validate: 9.2µM*; Pol iota confirm: 9.5*; Pol eta inh-2: 15*; FEN1 inh-2: 43*

How did COc1ccc(CN2C(=O)NC(=O)/C(=C/c3ccc([N+](=O)[O-])s3)C2=O)cc1 do in these assays?
Pol eta inh-1: 14µM*; WRN inhibitor: 40µM*; Pol kappa inh-1: 22µM*; Pol beta inh: 22µM*; Pol iota inh: inconclusive; FEN1 inh-1: 14µM*; Pol iota confirm: 24*; Pol eta inh-2: 5.4*; FEN1 inh-2: 17*

Results for CCCC(=O)NC(Oc1ccc(OC)cc1)C(Cl)(Cl)Cl (centres undefined) ?
Pol eta inh-1: 9%; WRN inhibitor: 1%; Pol kappa inh-1: -7%; Pol beta inh: 0%; Pol iota inh: 36%; FEN1 inh-1: -19%

Results for CN(C)c1ccc(/C=C2\C(=O)NC(=O)N(CCc3ccc(F)cc3)C2=O)cc1 ?
Pol eta inh-1: -2%; WRN inhibitor: inconclusive; Pol kappa inh-1: -7%; Pol beta inh: 3%; Pol iota inh: inconclusive; FEN1 inh-1: -6%

What do the screens show for `Cc1ccc(N2C(=O)NC(=O)/C(=C\c3cc(C)n(-c4sc5c(c4C#N)CCCC5)c3C)C2=O)cc1`?
Pol eta inh-1: 20µM*; WRN inhibitor: 50µM*; Pol kappa inh-1: -37%; Pol beta inh: inconclusive; Pol iota inh: inconclusive; FEN1 inh-1: inconclusive; Pol iota confirm: 67*; Pol eta inh-2: 19*; FEN1 inh-2: 76*

Screens (PubChem BioAssay)
